{
  "source": "PubChem BioAssay AID2284193",
  "about": "(EPA ToxCast)",
  "note": "Activity calls are given as the source filed them. The calls were made as follows: active = hit-call score of the fitted dose curve at least 0.9, where 1 is the maximum; inactive = score below 0.9.",
  "data": [
    {"biological_target": "human Tachykinin Receptor NK1 Agonism, TACR1 (gene 6869) (UniProt P25103)", "sequence (P25103 whole entry, looked up)": "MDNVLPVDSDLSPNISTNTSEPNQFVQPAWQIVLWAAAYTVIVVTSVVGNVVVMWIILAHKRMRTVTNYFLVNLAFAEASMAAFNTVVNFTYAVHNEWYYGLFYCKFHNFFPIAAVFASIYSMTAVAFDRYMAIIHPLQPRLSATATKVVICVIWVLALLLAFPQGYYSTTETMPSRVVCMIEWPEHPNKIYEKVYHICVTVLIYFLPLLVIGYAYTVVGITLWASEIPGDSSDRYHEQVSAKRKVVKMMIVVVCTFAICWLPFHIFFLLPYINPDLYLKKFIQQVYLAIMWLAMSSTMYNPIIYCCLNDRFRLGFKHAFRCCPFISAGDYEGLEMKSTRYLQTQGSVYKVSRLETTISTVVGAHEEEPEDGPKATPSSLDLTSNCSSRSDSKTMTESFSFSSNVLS", "experiment": "ERF_TW_GPCR_hTACR1: Eurofins (ERF) G Protein-Coupled Receptor (GPCR) Radioligand Binding LeadHunter Assay for human Tachykinin Receptor NK1 Agonism", "protocol": "ERF_TW_GPCR_hTACR1 is a biochemical, single-readout assay that uses extracted gene-proteins in a cell-free assay. Measurements were taken 1.5 hour after chemical dosing in a 96-well plate. See NK1 Human Tachykinin GPCR Binding (Agonist Radioligand) Assay, Panlabs.ERF_TW_GPCR_hTACR1 is an assay component calculated from the ERF_TW_GPCR_hTACR1 assay. It is designed to measure radioligand binding using a type of binding reporter as detected by scintillation counting with radiometry technology.Data from the assay component ERF_TW_GPCR_hTACR1 was analyzed at the assay endpoint, ERF_TW_GPCR_hTACR1, in the positive analysis fitting direction relative to DMSO as the negative control and baseline of activity. Using a type of binding reporter, gain-of-signal activity can be used to understand changes in radioligand binding as they relate to gene TACR1. To generalize the intended target to other relatable targets, this assay endpoint is annotated to the gpcr intended target family, where the subfamily is tachykinin.\nHuman recombinant neurokinin NK1 receptors expressed in CHO cells are used in modified Tris-HCL buffer pH 7.4. A 36 ug aliquot is incubated with 0.8 nM [3H]Substance P for 90 minutes at 4C. Non-specific binding is estimated in the presence of 10 uM L-703,606. Receptors are filtered and washed, the filters are then counted to determine [3H]Substance P specifically bound. […]", "values": [
      {"smiles": "CCCCC[C@H](O)CC(=O)CCc1ccc(O)c(OC)c1", "outcome": "inactive"},
      {"smiles": "COc1cc(CCC(=O)CC(=O)CCc2ccc(O)c(OC)c2)ccc1O", "AC50": "5 µM (active)"}
    ]}
  ]
}
